About 79,000 compounds went through this panel and 15% of them were active in at least one assay; those are over-represented in the sample as a whole. Values without a mark were called inactive. Activity calls are given as the source filed them. No stated cut-off is given here; in the data, active means growth inhibition above about 70%; inactive means the rest.

The nature of assay [1]: NCI Yeast Anticancer Drug Screen. Data for the rad50 strain (AID 155).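 Further: 0% = growth of vehicle-only cultures of the same strain.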 Particulars: S. cerevisiae rad50 strain growth inhibition; at 50.0 µM; hits give high values. Put shortly:
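Yeast carrying a defined DNA repair defect were exposed to test compounds, and growth was compared with vehicle-treated controls to give percent inhibition.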

Assay [2] in a line: NCI Yeast Anticancer Drug Screen. Data for the mec2-1 strain (AID 157). Particulars: S. cerevisiae mec2-1 strain, at 50.0 µM, hits give high values. Put shortly: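 Growth inhibition is read against vehicle-treated controls after compound exposure of the mec2-1 yeast strain, which is defective in DNA damage repair or cell cycle control.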
A short description of assay [3]: NCI Yeast Anticancer Drug Screen. Data for the sgs1 mgt1 strain (AID 161).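 Further: 0% = growth of cultures given vehicle only.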 Particulars: S. cerevisiae sgs1 mgt1 strain, at 50.0 µM, hits give high values. The gist of the method: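 Compounds are added to genetically altered yeast, and growth is compared with cultures given vehicle alone to give percent inhibition.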
Assay [4] can be described thus: NCI Yeast Anticancer Drug Screen. Data for the cln2 rad14 strain (AID 165).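 Further: 0% = growth equal to vehicle treated cultures.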 Particulars: S. cerevisiae cln2 rad14 strain, at 50.0 µM, hits give high values. The gist of the method: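 Growth inhibition, relative to vehicle-treated controls, is the read-out. The test organism is a yeast strain with defined genetic alterations, cln2 rad14.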
A short description of assay [5]: NCI Yeast Anticancer Drug Screen. Data for the bub3 strain (AID 167). Particulars: S. cerevisiae bub3 mutant strain, at 50.0 µM, hits give high values. The gist of the method: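 Compounds were applied to a genetically altered yeast strain carrying a cell-cycle control defect. Growth inhibition was scored against vehicle-treated controls.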
Assay [6] can be described thus: NCI Yeast Anticancer Drug Screen. Data for the mlh1 rad18 strain (AID 175). Particulars: S. cerevisiae mlh1 rad18 strain growth inhibition; at 50.0 µM; hits give high values. The gist of the method:
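Cells of a genetically altered yeast strain, deficient in DNA damage repair, were treated with compound. Their growth was then compared with that of vehicle-treated cultures to give inhibition.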

Turning to `CC[N+]1(C)CCC(O)(c2ccccc2)C(C(=O)c2ccccc2)C1` (centres undefined), the growth inhibition in assay [1] is 3.5%; in assay [2] it was -6.1%; in assay [3], -5.55%; in assay [4], 34.1%; in assay [5], 6.1%; in assay [6], 11.3%.

Turning to `C/C(CC(=O)Nc1ccc(C)c(C)c1)=N\N(c1ccccc1)c1ccccc1`, the growth inhibition in assay [1] is -16.6%; in assay [2] it was -13.8%; in assay [3], -27%; in assay [4] it was -3.4%; in assay [5], -17.6%; in assay [6], -20.5%.

In the case of `CCOc1c(C)cc(C(C)c2cc3c(cc2OC)OCO3)cc1C` (centres undefined), the growth inhibition in assay [1] was 19.2%; in assay [2], 26%; in assay [3] it was 23.5%; in assay [4], 17.4%; in assay [5], 51.4%; in assay [6], 25.1%.

Turning to `CC1CCCC(C)N1` (centres undefined), the growth inhibition in assay [1] is 2.5%; in assay [2], -9.05%; in assay [3] it was -1.75%; in assay [4], -1.95%; in assay [5], 1.5%; in assay [6] it was 10.8%.

`O=C1N(c2ccccc2)C2(O)C(=O)c3ccccc3C2(O)N1c1ccccc1` (centres undefined): the growth inhibition in assay [1] was -10%; in assay [2] it was -2.15%; in assay [3], 15.6%; in assay [4], 16.5%; in assay [5], 3.1%; in assay [6], -4.5%.

`C=CCc1cccc(C)c1O`: the growth inhibition was 18.9% in assay [1]; -16.1% in assay [2]; 20.4% in assay [3]; 13.6% in assay [4]; -2.6% in assay [5]; 20.3% in assay [6].

On to `C=C(CC(=O)NN)C(=O)NN`, for which the growth inhibition was -4.75% in assay [1]; 12.3% in assay [2]; -24.2% in assay [3]; -3.1% in assay [4]; -22.5% in assay [5]; 1.25% in assay [6].

Consider `Cc1cc(C)c(CCC(=O)O)c(C)c1`, for which the growth inhibition is 6.95% in assay [1]; 4.8% in assay [2]; -0.3% in assay [3]; 6.6% in assay [4]; -7.1% in assay [5]; -1.25% in assay [6].

As to `O=C(c1ccc(Cl)cc1)C(Br)C(C[N+](=O)[O-])c1ccccc1` (centres undefined), the growth inhibition in assay [1] is 99.3% (active); in assay [2], 99% (active); in assay [3] it was 99.5% (active); in assay [4], 97.2% (active); in assay [5] it was 99.1% (active); in assay [6], 99.2% (active).

For `O=C(O)c1ccn(-c2cccc(-n3ccc(C(=O)O)n3)n2)n1`, the growth inhibition in assay [1] was -1.05%; in assay [2] it was -17.1%; in assay [3] it was 2.25%; in assay [4], -47.7%; in assay [5] it was -15.4%; in assay [6], -7.1%.

`Nc1ccc2cc(S(=O)(=O)O)cc(O)c2c1`: the growth inhibition in assay [1] is 28.8%; in assay [2], -4.55%; in assay [3] it was -34.5%; in assay [4], -85.8%; in assay [5] it was 6.85%; in assay [6] it was 15.2%.

For `CCCCOC(=O)C(C)OC(=O)Nc1ccccc1` (centres undefined), the growth inhibition was 5.85% in assay [1]; 23.4% in assay [2]; 16.1% in assay [3]; -52.6% in assay [4]; 18.6% in assay [5]; 12% in assay [6].

As for `CCOC(=O)/C(=C\c1ccccc1)c1nc2ccccc2[nH]1`, the growth inhibition was -1.2% in assay [1]; -13.2% in assay [2]; -15.4% in assay [3]; -15.5% in assay [4]; -14.7% in assay [5]; -13.6% in assay [6].

In the case of `N#CC(c1ccccc1)N(CCc1ccccc1)C(=O)c1ccccc1` (centres undefined), the growth inhibition was -3.7% in assay [1]; 1.7% in assay [2]; -23.4% in assay [3]; -18.7% in assay [4]; -27.8% in assay [5]; -48.2% in assay [6].

`Cn1ncc2c(N)nc(NCCO)nc21`: the growth inhibition is 1.1% in assay [1]; 4.75% in assay [2]; -4.75% in assay [3]; -19.1% in assay [4]; 13.7% in assay [5]; -0.2% in assay [6].

For `COc1ccc(C(=O)CC(C#N)c2ccc(OC)cc2)cc1` (centres undefined), the growth inhibition is -6.5% in assay [1]; 3.25% in assay [2]; 0.55% in assay [3]; -21.2% in assay [4]; -4.75% in assay [5]; -1.35% in assay [6].

With `CN(C)c1ccc2oc3ccccc3c2c1`, the growth inhibition in assay [1] is -4.5%; in assay [2], -4.5%; in assay [3], -21.4%; in assay [4], -23.9%; in assay [5], 5.35%; in assay [6] it was -26.4%.

For the molecule `COc1ccc(NC(=O)Oc2ccc(C#N)cc2)cc1`, the growth inhibition in assay [1] was -1.3%; in assay [2] it was -16.1%; in assay [3], 5.5%; in assay [4], 8.3%; in assay [5] it was 10.4%; in assay [6], -1.55%.

In the case of `CCCCCCCCCCn1cnc2c(=O)[nH]c(N)nc21`, the growth inhibition in assay [1] is 1.85%; in assay [2], 2.75%; in assay [3] it was 9.7%; in assay [4], -0.25%; in assay [5] it was 2.8%; in assay [6], -4.85%.

As for `O=C(Oc1ccccc1[N+](=O)[O-])Oc1ccccc1[N+](=O)[O-]`, the growth inhibition in assay [1] was -3.45%; in assay [2], 16.3%; in assay [3], 19.5%; in assay [4] it was -29.4%; in assay [5], 16.2%; in assay [6], -2.7%.

As to `CCOc1c2ccsc2c(OCC)c2ccsc12`, the growth inhibition was -14.9% in assay [1]; -25.8% in assay [2]; -10.2% in assay [3]; 6.05% in assay [4]; -5.15% in assay [5]; -35.8% in assay [6].

As for `c1ccc(-c2ccc3ncccc3c2)cc1`, the growth inhibition in assay [1] was -17.9%; in assay [2], 3.5%; in assay [3], 5.05%; in assay [4], -34.4%; in assay [5], -0.4%; in assay [6], 2.3%.

With `CCOC(=O)C(C)C(CCC#N)(C(=O)OCC)C(=O)OCC` (centres undefined), the growth inhibition is -9.9% in assay [1]; -24.1% in assay [2]; -24% in assay [3]; -0.35% in assay [4]; -11.8% in assay [5]; -9.3% in assay [6].

Turning to `CCN(CC)CCn1cnc(C#N)c1N`, the growth inhibition in assay [1] was 4.45%; in assay [2] it was 1.05%; in assay [3], -1.35%; in assay [4] it was -27.6%; in assay [5] it was 1.65%; in assay [6] it was -0.2%.

For the molecule `CCC(=O)Nc1ccccc1-c1ccccc1`, the growth inhibition was 25.6% in assay [1]; 19% in assay [2]; 16.9% in assay [3]; 7.6% in assay [4]; -1.8% in assay [5]; 2.5% in assay [6].

On to `O=C1NC(Cc2ccc(O)cc2)C(=O)N1c1ccccc1O` (centres undefined), for which the growth inhibition was 2.5% in assay [1]; 0.95% in assay [2]; 5.35% in assay [3]; 2.5% in assay [4]; -6.9% in assay [5]; 3.5% in assay [6].

For the molecule `CCOC(=O)C(CCCOC1CCCCO1)(C(=O)CC)c1ccccc1` (centres undefined) (tested in a mixture with another compound), the growth inhibition in assay [1] was 25.4%; in assay [2], -7.05%; in assay [3], -6.25%; in assay [4], 2.3%; in assay [5] it was 1.9%; in assay [6], -3.05%.

For `CCCOCC(O)CNCCNCC(O)COCCC` (centres undefined), the growth inhibition in assay [1] is 4.1%; in assay [2], -2.7%; in assay [3], 8.15%; in assay [4], -34.5%; in assay [5], -3.65%; in assay [6], 7.3%.

Take `NC(=O)c1nc(N)nc(N)c1[N+](=O)[O-]`: the growth inhibition in assay [1] was -10.8%; in assay [2], -15.1%; in assay [3], -16.1%; in assay [4], -18.8%; in assay [5] it was -21.9%; in assay [6], -18.9%.

On to `CCCN1COC(OCCN(CC)CC)C(C)(C)C1` (centres undefined), for which the growth inhibition in assay [1] was 7.15%; in assay [2], -4.35%; in assay [3], -21.3%; in assay [4] it was 6.7%; in assay [5] it was 7.2%; in assay [6] it was 12.9%.

Regarding `COC(=O)C1c2ccoc2CC2C1C(O)C(O)C1C(C)(C)CCCC21C` (centres undefined), the growth inhibition is 57.5% in assay [1]; 88.6% (active) in assay [2]; 77.8% (active) in assay [3]; 72% (active) in assay [4]; 81.6% (active) in assay [5]; 92.5% (active) in assay [6].

On to `C(=C\c1ccccn1)/c1ccc(/C=C/c2ccccn2)cc1`, for which the growth inhibition in assay [1] was -31.2%; in assay [2] it was 18.6%; in assay [3], 8.3%; in assay [4] it was -26.8%; in assay [5] it was 3.25%; in assay [6] it was 13.7%.

For the molecule `CCCCCCCCCCCCCCCCCC[N+]1(C)CCOCC1`, the growth inhibition in assay [1] is 99.2% (active); in assay [2] it was 99.5% (active); in assay [3] it was 99.1% (active); in assay [4] it was 98.7% (active); in assay [5], 99.2% (active); in assay [6], 99.5% (active).

As to `Clc1ccc(CSc2cnnc(SCc3ccc(Cl)cc3)c2SCc2ccc(Cl)cc2)cc1`, the growth inhibition is -11.4% in assay [1]; 15.2% in assay [2]; -10.9% in assay [3]; -60% in assay [4]; -3.75% in assay [5]; -30.4% in assay [6].

With `C=CCOC(OCC=C)C(C)C`, the growth inhibition in assay [1] is -0.5%; in assay [2], -12.2%; in assay [3], -13.9%; in assay [4], -3.4%; in assay [5], -23.4%; in assay [6], -3.4%.

`Cc1cc(=O)c2cc([N+](=O)[O-])ccc2[nH]1`: the growth inhibition is 6.05% in assay [1]; 6.35% in assay [2]; -9.7% in assay [3]; -5.95% in assay [4]; 5.85% in assay [5]; -2.65% in assay [6].

With `O=C1c2cccc3cc([N+](=O)[O-])cc(c23)C(=O)N1Cc1cccnc1`, the growth inhibition in assay [1] is 42.5%; in assay [2], 15.6%; in assay [3], 38.6%; in assay [4], 19%; in assay [5], 10.5%; in assay [6] it was 10.8%.

On to `CCCN(CCC)S(=O)(=O)c1ccc(NC(=O)Oc2ccccc2OC)cc1`, for which the growth inhibition in assay [1] was 41.6%; in assay [2], 3.8%; in assay [3], 31.8%; in assay [4], 20.6%; in assay [5] it was -7.3%; in assay [6], 22.3%.

With `CCCCOB(OCCCC)OCCCC`, the growth inhibition in assay [1] is 6.1%; in assay [2] it was -3.25%; in assay [3], -12.6%; in assay [4], 11.8%; in assay [5] it was -1.65%; in assay [6], -21.9%.
